Compounds without any hit were thinned out: in the full panel of roughly 79,000, 15% have a hit. Active and inactive are the calls of the source. No stated cut-off is given here; in the data, active means growth inhibition above about 70%; inactive means the rest.
Experiments:
[1] = NCI Yeast Anticancer Drug Screen. Data for the rad52 strain (AID 147);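 further: 0% = growth of vehicle-treated control cultures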; details: S. cerevisiae rad52 mutant growth inhibition, active compounds read high
How it was run: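 Vehicle-treated cultures served as the reference for growth inhibition of compound-exposed yeast bearing a DNA repair mutation.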

[2] = NCI Yeast Anticancer Drug Screen. Data for the wt1 strain (AID 149);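 further: 0% = growth of vehicle-treated wt1 cultures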; details: S. cerevisiae wt1 strain (SPY 50644) growth inhibition, active compounds read high
How it was run: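 Using yeast strain wt1, compound-induced growth inhibition was determined against vehicle-treated cultures.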

[3] = NCI Yeast Anticancer Drug Screen. Data for the rad50EPP+ strain (AID 151);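 further: 0% = growth of vehicle-treated control cultures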; details: S. cerevisiae rad50 mutant strain, active compounds read high
How it was run: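 In this screen, rad50EPP+ yeast were exposed to compounds. Growth inhibition was scored against vehicle-treated controls.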

[4] = NCI Yeast Anticancer Drug Screen. Data for the mgt1 strain (AID 153); details: S. cerevisiae mgt1 mutant growth inhibition, active compounds read high
How it was run: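 mgt1 strain exposed; growth vs vehicle control recorded as inhibition.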

[5] = NCI Yeast Anticancer Drug Screen. Data for the rad50 strain (AID 155);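 further: 0% = growth of vehicle-only cultures of the same strain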; details: S. cerevisiae rad50 strain growth inhibition, active compounds read high
How it was run: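 Relative growth inhibition (compound vs vehicle) was measured in yeast with a defined repair-gene alteration.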

[6] = NCI Yeast Anticancer Drug Screen. Data for the mec2-1 strain (AID 157); details: S. cerevisiae mec2-1 strain, active compounds read high
How it was run: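 Vehicle-treated cultures served as reference for growth inhibition of compound-exposed mec2-1 yeast.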

[7] = NCI Yeast Anticancer Drug Screen. Data for the rad14 strain (AID 159);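 further: 0% = growth of vehicle-treated control cultures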; details: S. cerevisiae rad14 strain growth inhibition, active compounds read high
How it was run: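 Screen for anticancer potential: a yeast strain altered in DNA damage repair is grown with compound, and reduced growth is quantified against vehicle controls.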

[8] = NCI Yeast Anticancer Drug Screen. Data for the sgs1 mgt1 strain (AID 161);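 further: 0% = growth of cultures given vehicle only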; details: S. cerevisiae sgs1 mgt1 strain, active compounds read high
How it was run: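 Mutant yeast exposed to compound; growth scored against vehicle-only wells.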

[9] = NCI Yeast Anticancer Drug Screen. Data for the CLN2oe strain (AID 163);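 further: 0% = growth of vehicle-only control cultures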; details: S. cerevisiae CLN2oe strain, active compounds read high
How it was run: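 Inhibition relative to vehicle-treated yeast is reported. Cells: strain with genetic alteration in cell-cycle control, grown with compound.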

[10] = NCI Yeast Anticancer Drug Screen. Data for the cln2 rad14 strain (AID 165);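 further: 0% = growth equal to vehicle treated cultures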; details: S. cerevisiae cln2 rad14 strain, active compounds read high
How it was run: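 Each compound was tested on cln2 rad14 yeast. Inhibition of growth was calculated against vehicle-exposed controls.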

[11] = NCI Yeast Anticancer Drug Screen. Data for the bub3 strain (AID 167); details: S. cerevisiae bub3 mutant strain, active compounds read high
How it was run: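 Screening used yeast with an engineered genetic alteration affecting cell cycle control. Compound-exposed cultures were compared with vehicle cultures, and reduced growth was taken as inhibition.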

[12] = NCI Yeast Anticancer Drug Screen. Data for the wt2 strain (AID 169);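 further: 0% = growth of vehicle-treated yeast cultures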; details: S. cerevisiae wt2 strain growth inhibition, active compounds read high
How it was run: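 Inhibition of yeast growth was determined after compound treatment, normalised to controls receiving only vehicle.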

[13] = NCI Yeast Anticancer Drug Screen. Data for the mlh1 strain (AID 171);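 further: 0% = growth of vehicle-treated control cultures of the same strain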; details: S. cerevisiae mlh1 strain growth inhibition, active compounds read high
How it was run: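 Vehicle-normalised growth inhibition of a repair- or checkpoint-altered yeast strain following compound treatment.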

[14] = NCI Yeast Anticancer Drug Screen. Data for the sgs1 strain (AID 173);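 further: 0% = growth of vehicle-only control cultures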; details: S. cerevisiae sgs1 mutant, active compounds read high
How it was run: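 Screen format: yeast with repair or checkpoint alterations, compound exposure, growth read relative to vehicle.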

[15] = NCI Yeast Anticancer Drug Screen. Data for the mlh1 rad18 strain (AID 175); details: S. cerevisiae mlh1 rad18 strain growth inhibition, active compounds read high
How it was run: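 Vehicle-treated cultures served as the reference for growth inhibition in a yeast strain carrying DNA damage repair alterations exposed to each compound.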

[16] = NCI Yeast Anticancer Drug Screen. Data for the rad18 strain (AID 177); details: S. cerevisiae rad18 mutant growth inhibition, active compounds read high
How it was run: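 Test articles were incubated with altered yeast defective in DNA damage repair. Results are given as inhibition of growth versus vehicle.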

[17] = at 5.0 µM (retest, dose inferred, filed as 0.5)
[18] = at 50.0 µM (retest, dose inferred, filed as 5.0)

Measured: growth inhibition

CCN(CC)C(=S)SC(=S)N(CC)CC
active: [1]; at 33.0 µM 96% | [1]; at 100.0 µM 98% | [2]; at 33.0 µM 92% | [2]; at 100.0 µM 99% | [3]; at 33.0 µM 91% | [3]; at 100.0 µM 99% | [4]; at 33.0 µM 95% | [4]; at 100.0 µM 98% | [5]; at 33.0 µM 79% | [5]; at 50.0 µM 90% | [5]; at 100.0 µM 97% | [6]; at 33.0 µM 97% | [6]; at 50.0 µM 93.7% | [6]; at 100.0 µM 97% | [7]; at 33.0 µM 99% | [7]; at 100.0 µM 98% | [8]; [18] 87% | [8]; at 50.0 µM 92.8% | [9]; at 100.0 µM 98% | [11]; at 50.0 µM 91.4% | [11]; at 100.0 µM 97% | [12]; at 33.0 µM 98% | [12]; at 100.0 µM 99% | [13]; at 33.0 µM 88% | [13]; at 100.0 µM 98% | [14]; at 33.0 µM 90% | [14]; at 100.0 µM 98% | [15]; [18] 73% | [15]; at 50.0 µM 92% | [16]; at 33.0 µM 95% | [16]; at 100.0 µM 98%
inactive: [1]; at 1.2 µM -33% | [1]; at 3.7 µM -17% | [1]; at 11.0 µM 27% | [2]; at 1.2 µM -25% | [2]; at 3.7 µM -16% | [2]; at 11.0 µM 28% | [3]; at 1.2 µM -1% | [3]; at 3.7 µM 7% | [3]; at 11.0 µM 37% | [4]; at 1.2 µM -42% | [4]; at 3.7 µM -43% | [4]; at 11.0 µM 16% | [5]; at 1.2 µM -15% | [5]; at 3.7 µM 15% | [5]; [17] 10% | [5]; at 11.0 µM 29% | [5]; [18] 46% | [6]; at 1.2 µM -34% | [6]; at 3.7 µM -10% | [6]; [17] 6% | [6]; at 11.0 µM 32% | [6]; [18] 48% | [7]; at 1.2 µM -31% | [7]; at 3.7 µM -4% | [7]; at 11.0 µM 34% | [8]; [17] -9% | [9]; at 1.2 µM 0% | [9]; at 3.7 µM -8% | [9]; at 11.0 µM 18% | [9]; at 33.0 µM 63% | [10]; [17] -15% | [10]; [18] 18% | [10]; at 50.0 µM 40.2% | [11]; at 1.2 µM -25% | [11]; at 3.7 µM -21% | [11]; [17] 0% | [11]; at 11.0 µM -22% | [11]; at 33.0 µM 27% | [11]; [18] 58% | [12]; at 1.2 µM -21% | [12]; at 3.7 µM 32% | [12]; at 11.0 µM 60% | [13]; at 1.2 µM -38% | [13]; at 3.7 µM -48% | [13]; at 11.0 µM -6% | [14]; at 1.2 µM -43% | [14]; at 3.7 µM -18% | [14]; at 11.0 µM 44% | [15]; [17] 14% | [16]; at 1.2 µM -26% | [16]; at 3.7 µM 6% | [16]; at 11.0 µM 53%

CN(C)N=Nc1ccc(N(C)C)cc1
active: [5]; at 50.0 µM 82.5% | [15]; [18] 77% | [15]; at 50.0 µM 70.3%
inactive: [1]; at 1.2 µM -1% | [1]; at 3.7 µM 1% | [1]; at 11.0 µM 4% | [1]; at 33.0 µM 16% | [1]; at 100.0 µM 53% | [2]; at 1.2 µM 1% | [2]; at 3.7 µM -4% | [2]; at 11.0 µM -3% | [2]; at 33.0 µM -2% | [2]; at 100.0 µM 5% | [3]; at 1.2 µM 4% | [3]; at 3.7 µM 8% | [3]; at 11.0 µM 31% | [3]; at 33.0 µM 53% | [3]; at 100.0 µM 55% | [4]; at 1.2 µM -3% | [4]; at 3.7 µM -3% | [4]; at 11.0 µM -1% | [4]; at 33.0 µM 19% | [4]; at 100.0 µM 12% | [5]; at 1.2 µM 1% | [5]; at 3.7 µM 1% | [5]; [17] -7% | [5]; at 11.0 µM 3% | [5]; at 33.0 µM 5% | [5]; [18] 27% | [5]; at 100.0 µM 14% | [6]; at 1.2 µM 2% | [6]; at 3.7 µM 3% | [6]; [17] -9% | [6]; at 11.0 µM 3% | [6]; at 33.0 µM 7% | [6]; [18] -9% | [6]; at 50.0 µM 16.4% | [6]; at 100.0 µM 9% | [7]; at 1.2 µM -1% | [7]; at 3.7 µM 0% | [7]; at 11.0 µM 2% | [7]; at 33.0 µM 3% | [7]; at 100.0 µM 7% | [8]; [17] 2% | [8]; [18] 51% | [8]; at 50.0 µM 20.9% | [9]; at 1.2 µM -2% | [9]; at 3.7 µM -5% | [9]; at 11.0 µM -2% | [9]; at 33.0 µM -2% | [9]; at 100.0 µM -1% | [10]; [17] 2% | [10]; [18] 8% | [10]; at 50.0 µM 44.1% | [11]; at 1.2 µM 0% | [11]; at 3.7 µM -3% | [11]; [17] 18% | [11]; at 11.0 µM -7% | [11]; at 33.0 µM -5% | [11]; [18] 33% | [11]; at 50.0 µM 12.3% | [11]; at 100.0 µM 3% | [12]; at 1.2 µM -1% | [12]; at 3.7 µM -1% | [12]; at 11.0 µM 0% | [12]; at 33.0 µM 2% | [12]; at 100.0 µM 13% | [13]; at 1.2 µM -2% | [13]; at 3.7 µM -3% | [13]; at 11.0 µM 1% | [13]; at 33.0 µM 3% | [13]; at 100.0 µM 10% | [14]; at 1.2 µM 0% | [14]; at 3.7 µM 4% | [14]; at 11.0 µM 6% | [14]; at 33.0 µM 15% | [14]; at 100.0 µM 28% | [15]; [17] 23% | [16]; at 1.2 µM 1% | [16]; at 3.7 µM 1% | [16]; at 11.0 µM -15% | [16]; at 33.0 µM 11% | [16]; at 100.0 µM 29%

CCC[CH2][Sn]([CH2]CCC)([CH2]CCC)/[C](=C/[Si](C)(C)c1ccccc1)c1ccc2c(c1)OCO2
inactive: [1]; at 1.2 µM 11% | [1]; at 3.7 µM 48% | [2]; at 1.2 µM 3% | [2]; at 3.7 µM 15% | [3]; at 1.2 µM 6% | [3]; at 3.7 µM 17% | [3]; at 11.0 µM 33% | [3]; at 33.0 µM 66% | [4]; at 1.2 µM 0% | [4]; at 3.7 µM 26% | [5]; at 1.2 µM 13% | [5]; [17] 67% | [5]; [18] 67% | [6]; at 1.2 µM -1% | [6]; at 3.7 µM 17%
active: [1]; at 11.0 µM 92% | [1]; at 33.0 µM 90% | [1]; at 100.0 µM 87% | [2]; at 11.0 µM 94% | [2]; at 33.0 µM 92% | [2]; at 100.0 µM 89% | [3]; at 100.0 µM 74% | [4]; at 11.0 µM 95% | [4]; at 33.0 µM 92% | [4]; at 100.0 µM 93% | [5]; at 3.7 µM 72% | [5]; at 11.0 µM 89% | [5]; at 33.0 µM 87% | [5]; at 50.0 µM 91.2% | [5]; at 100.0 µM 87%

— PubChem BioAssay (NCI)
